Consider 66 molecules from PubChem BioAssay AID686978 (National Center for Advancing Translational Sciences (NCATS), 2013).

The campaign covered roughly 420,000 compounds. About 64,000 (15%) were called active. Roughly 27% stayed inconclusive and do not appear here. Calls follow the shape of the dose curve; as a rule, active = well fitted inhibition curve with a large enough effect; inconclusive = small, poorly fitted or top-dose-only effect; inactive = flat fitted curve, though single readings scatter. The list is a sample of the results. Where a call stands in place of a potency, no number is given.
Potency is read from the fitted curve at half-maximal effect.

The nature of this assay: qHTS for Inhibitors of human tyrosyl-DNA phosphodiesterase 1 (TDP1): qHTS in cells in absence of CPT. Also: nearly all actives have a fitted effect of over 55% in size. As to conditions: DT40 Tdp1-/- hTDP1 cells, no CPT, ATP luminescence, 48 h; activity change, negative = growth inhibition: at 46.2 µM (top of the series). A digest of the protocol: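 Growth kinetics read by CellTiter-Glo luminescence after ≥48 hr at 37 °C. Cells: DT40 Tdp1-/- stably carrying human TDP1, 400 per well, compound exposure in the absence of CPT (DMSO vehicle).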
Background: qHTS replaces the single test concentration by a dilution series.
On to `C[C@@H]1NC(=O)[C@@]2(C)[C@@H](c3ccccc3)[C@H]3COc4ccccc4[C@@H]3N2C1=O`, for which the Potency result was “inactive”.

As to `COC(=O)CCCCC1=CCC2C(=O)C=C(O)C2C1` (stereo unspecified), the Potency entry is “inactive”.

As to `CCOC(=O)C1=C(CC)Nc2ccccc2N=C1N`, the Potency entry is “inactive”.

Turning to `CCCCNC(=O)C1CCC(=O)N1CCc1ccccc1` (stereo unspecified), the Potency result was “inactive”.

Consider `Cc1cc(-c2nnc(SCC(=O)Nc3ccc(F)cc3)n2N)n[nH]1`, for which the Potency entry was “inactive”.

As to `O=C(Cn1c2[n+](c3ccc(C(F)(F)F)cc31)CCCCC2)Nc1c(F)cccc1F`, the Potency entry was “inactive”.

As to `Cc1ccc(S(=O)(=O)N2CCC(C(=O)OCC(=O)N3CC(=O)Nc4ccccc43)CC2)cc1`, the Potency result is “inactive”.

Turning to `Cn1c(=O)[nH]c(=O)c2c1nc(NCCCn1ccnc1)n2Cc1cccc(Br)c1`, the Potency result is “inactive”.

As to `COC(=O)c1ccc(CSc2nncn2N)cc1`, the Potency entry is “inactive”.

As for `CC1(C)C2CCC1(CS(=O)(=O)NCCc1c[nH]c3ccccc13)C(=O)C2` (stereo unspecified), the Potency entry is “inactive”.

With `CC(C)(C)C(=O)/C(C#N)=C/c1ccc(O)cc1`, the Potency result was “inactive”.

As for `CC(=O)c1cccc(CN2CCC(CO)(Cc3ccccc3)CC2)c1`, the Potency entry is “inactive”.

As to `Nc1nc(O)c(CC(=O)O)s1`, the Potency entry was “inactive”.

Regarding `Cc1ccc(N2CCN(c3ccc(C)cc3)C2c2ccccn2)cc1`, the Potency result was “inactive”.

With `Cc1ccc(CNC(=O)CSc2nnc3c(n2)[nH]c2ccc(F)cc23)cc1`, the Potency entry was “inactive”.

Turning to `CC1(C(=O)NS(=O)(=O)c2ccc(Cl)cc2)CCN1C(=O)CC1CCCC1` (stereo unspecified), the Potency result was “inactive”.

`CCn1c(NCCc2ccc(OC)c(OC)c2)nc2c1c(=O)n(C)c(=O)n2C`: the Potency is 7.31 µM (active).

Turning to `COc1ccc(CCNC(=O)c2cc3cccc4c3n2CC(C)S4)c(OC)c1OC` (stereo unspecified), the Potency was 11.6 µM (active).

`Cc1ccc(S(=O)(=O)N(C)C)cc1NC(=O)C(C)OC(=O)c1ccc2ccccc2n1` (stereo unspecified): the Potency result was “inactive”.

Turning to `CCCCNC(=O)N1CCCC(N(C)CCc2ccc(OC)c(OC)c2)C1` (stereo unspecified), the Potency entry is “inactive”.

Turning to `CC(=O)Nc1ccc(NC(=O)CN2CCCC(C)C2)c(Cl)c1` (stereo unspecified), the Potency entry was “inactive”.

With `CN(Cc1ccccc1)c1ccc(-c2nc(-c3ccccc3)no2)cc1[N+](=O)[O-]`, the Potency result is “inactive”.

On to `CCOC(=O)c1cc2c(=O)n3ccccc3nc2n(CC(C)C)c1=NC(=O)c1c(-c2c(F)cccc2Cl)noc1C`, for which the Potency is 5.8 µM (active).

With `O=C(NCc1ccccn1)c1cc2ccccc2oc1=O`, the Potency entry is “inactive”.

Consider `O=C(CCNS(=O)(=O)c1ccccc1C(F)(F)F)NCc1ccc2c(c1)OCO2`, for which the Potency result is “inactive”.

For the molecule `O=C(CN1CCN(S(=O)(=O)c2cc(Cl)ccc2Cl)CC1)c1ccc(O)c(O)c1`, the Potency was 2.59 µM (active).

Regarding `Cc1cc(C)n(CCNCc2c(C(=O)N3C[C@@H](C)O[C@@H](C)C3)nc3ccc(Cl)cn23)n1`, the Potency entry was “inactive”.

On to `CN(CCOc1ccccc1)C(=O)c1cc(COc2c(F)cccc2F)on1`, for which the Potency entry was “inactive”.

For the molecule `CCCCn1c(SCC(=O)N2CCOCC2)nc2c1c(=O)n(C)c(=O)n2C`, the Potency result was “inactive”.

Take `O=C(OCC(=O)N1CCCC1)c1ccc(Cl)nc1`: the Potency result was “inactive”.

For the molecule `Cc1cc(OCCCC(=O)NCCN2C(=O)S/C(=C\c3cccnc3)C2=O)ccc1Cl`, the Potency is 4.61 µM (active).

For `c1ccc2c(NC3C4CC5CC(C4)CC3C5)nc(N3CCOCC3)nc2c1` (stereo unspecified), the Potency was 20.6 µM (active).

As for `O=C(Nc1nc2ccc([N+](=O)[O-])cc2s1)c1ccc(S(=O)(=O)N2CCCc3ccccc32)cc1`, the Potency was 4.11 µM (active).

In the case of `Cc1ccc(CCNC(=O)c2ccc3c(c2)N(Cc2cc(C)ccc2C)C(=O)c2ccccc2S3=O)cc1` (stereo unspecified), the Potency was 11.6 µM (active).

For `CCCCn1c(N)c(N(CCOC)C(=O)c2sc3ccccc3c2Cl)c(=O)[nH]c1=O`, the Potency result was “inactive”.

For `COC(=O)c1ccccc1Oc1c(F)c(F)nc(N2CCOCC2)c1F`, the Potency entry was “inactive”.

For `Cc1cccc(OCC(=O)NCC(=O)N/N=C/c2ccc(N(C)C)cc2)c1`, the Potency result is “inactive”.

Consider `CC(=O)Nc1cccc(-c2cnc3ccccc3n2)c1`, for which the Potency result was “inactive”.

As for `COc1cc(/C=N\NC(=O)c2nonc2N)c(OC)cc1Br`, the Potency was 29.1 µM (active).

Take `Cn1c(CNC(=O)C(C)(C)C)nc2ccccc21`: the Potency result was “inactive”.

In the case of `CCn1c(=S)[nH]c2cc(S(=O)(=O)N3CCOCC3)ccc21`, the Potency result was “inactive”.

Take `CCCCOc1ccc(N(CC(=O)NC(C)C)C(=O)CCC(=O)Nc2ccccn2)cc1`: the Potency entry was “inactive”.

On to `Cc1cccc(N2CCN(S(=O)(=O)c3ccc4[nH]c5c(c4c3)CCCCC5)CC2)c1C`, for which the Potency is 4.61 µM (active).

For `COc1ccc(/C=C2/S/C(=N/N=C3\CC4CCC3(C)C4(C)C)NC2=O)cc1` (stereo unspecified), the Potency entry is “inactive”.

As for `CCc1ccccc1N1C(=O)C2C3CC(=O)C(c4ccccc43)C2C1=O` (stereo unspecified), the Potency entry was “inactive”.

As to `COc1cc2nnn(-c3ccncc3)c2cc1OC`, the Potency result was “inactive”.

Consider `Cc1c(OC(C)C(=O)N[C@@H](Cc2ccccc2)C(=O)O)ccc2c3c(c(=O)oc12)CCCC3` (stereo partly specified), for which the Potency result was “inactive”.

In the case of `CCOc1cccc(NC(=O)C2CCCN(S(=O)(=O)c3ccc(OC)cc3)C2)c1` (stereo unspecified), the Potency was 23.1 µM (active).

With `O=C(Nc1cccc(F)c1)c1cc(-c2ccco2)nc2ccccc12`, the Potency result is “inactive”.

For `Clc1ccc(C[n+]2cc(-c3ccc(Cl)cc3)n3c2CCC3)cc1`, the Potency is 5.8 µM (active).

In the case of `O=C(COc1ccc(S(=O)(=O)N2CCOCC2)cc1Cl)N1CCOCC1`, the Potency entry was “inactive”.

`O=C(CNc1ccccc1N1CCCC1=O)Nc1cc(Cl)ccc1-n1cncn1`: the Potency entry was “inactive”.

`COc1cccc(NC(=O)CN(C)C(=O)CSC(=S)N2CCCC2)c1`: the Potency result was “inactive”.

Regarding `O=C(NCCc1ccc(Cl)cc1)c1ccc2c(c1)N(Cc1ccc(F)cc1)C(=O)CS2`, the Potency is 29.1 µM (active).

Consider `CC(=O)c1c(C)n(-c2ccc(C)cc2)c2ccc(O)cc12`, for which the Potency entry is “inactive”.

Consider `CCn1cc(C(=O)NCC2CCCO2)c(=O)c2cc(S(=O)(=O)N3CCCCC3)ccc21` (stereo unspecified), for which the Potency entry is “inactive”.

For the molecule `COc1ccc(CCNC(=O)CN2CCC(n3nnc4cc(F)ccc43)CC2)cc1OC`, the Potency result was “inactive”.

With `Cc1cc(Cl)c(S(=O)(=O)NCc2cccnc2)cc1OCC(N)=O`, the Potency entry is “inactive”.

For the molecule `COCCNc1cc(-c2c(C)noc2C)ncn1`, the Potency result was “inactive”.

For the molecule `CC(=O)Nc1ccc(Nc2nc3c(S(=O)(=O)c4ccc(C)c(C)c4)nnn3c3ccccc23)cc1`, the Potency result was “inactive”.

As to `COc1ccc(C(CC(=O)O)NC(=O)Cc2ccccc2)cc1` (stereo unspecified), the Potency entry is “inactive”.

Consider `CC(C)C[C@H](NC(=O)NCCc1ccc(Cl)cc1)C(=O)O`, for which the Potency entry is “inactive”.

In the case of `CCCCNC(=O)C(=O)c1ccccc1NC(C)=O`, the Potency result is “inactive”.

As for `CC(=O)Nc1c2c(nn1-c1ccc(C)cc1C)CS(=O)C2` (stereo unspecified), the Potency result was “inactive”.

With `CCOC(=O)CCP(=O)(O)C(O)(c1ccccc1)c1ccccc1`, the Potency result is “inactive”.

Turning to `O=C1NN(c2ccccc2)C(=O)/C1=C/c1ccc(-c2cccc(C(=O)O)c2)o1`, the Potency result is “inactive”.
